What all share (details): mRNA level, 48 h; actives raise or lower the signal
Read-out in assay [1]: Paternally Expressed 10 (PEG10), PEG10 (gene 23089)
The experiment in a line: LTEA_HepaRG_PEG10: Life Technologies and Expression Analysis (LTEA) Assay for Paternally Expressed 10 (PEG10) using HepaRG (AID 2283520). The procedure, abridged:
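Differentiated HepaRG cells exposed 48 h in serum-free induction medium to eight half-log concentrations topping at 100 uM, 0.5% DMSO, in duplicate. PEG10 mRNA quantified by TaqMan qRT-PCR, normalized to ACTB, GAPDH and POLR2A; bidirectional fit versus DMSO.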

Read-out in assay [2]: Protein phosphatase 2A (PPP2R4), PTPA (gene 5524)
Description: LTEA_HepaRG_PPP2R4: Life Technologies and Expression Analysis (LTEA) Assay for Protein phosphatase 2A (PPP2R4) using HepaRG (AID 2283522). The procedure, abridged: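 Differentiated human HepaRG cells in serum-free induction medium were exposed 48 h to 8 concentrations (top 100 µM, half-log steps, duplicate) in 0.5% DMSO. PPP2R4 mRNA was measured by TaqMan qRT-PCR, normalised to ACTB, GAPDH and POLR2A, and fitted bidirectionally versus DMSO.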

Read-out in assay [3]: Phosphatase and tensin (PTEN), PTEN (gene 5728)
Description: LTEA_HepaRG_PTEN: Life Technologies and Expression Analysis (LTEA) Assay for Phosphatase and tensin (PTEN) using HepaRG (AID 2283523). The procedure, abridged:
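Read-out is PTEN transcript level by multiplexed TaqMan qRT-PCR after 48 h chemical treatment of human HepaRG cultures in serum-free induction medium. Concentrations spanned 100 uM downward in half-log steps, 0.5% DMSO throughout; activity fitted in both directions against vehicle.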

Read-out in assay [4]: solute carrier (SLC22A1), SLC22A1 (gene 6580)
The experiment in a line: LTEA_HepaRG_SLC22A1: Life Technologies and Expression Analysis (LTEA) Assay for solute carrier (SLC22A1) using HepaRG (AID 2283524). In a few lines:
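HepaRG (human liver line), 48 h dosing in serum-free induction medium; 8 conc., half-log down from 100 uM, 0.5% DMSO vehicle, duplicates. Endpoint: SLC22A1 mRNA, qRT-PCR, housekeeping-normalized; gain/loss fit vs DMSO.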

Read-out in assay [5]: Pyruvate Dehydrogenase Kinase 4 (PDK4), PDK4 (gene 5166)
Description: LTEA_HepaRG_PDK4: Life Technologies and Expression Analysis (LTEA) Assay for Pyruvate Dehydrogenase Kinase 4 (PDK4) using HepaRG (AID 2283525). The procedure, abridged:
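In this multiplexed human HepaRG expression assay, cells are treated 48 h with test chemicals across an eight-point range starting at 100 uM. PDK4 mRNA changes, normalized to ACTB/GAPDH/POLR2A, are fitted in both directions relative to vehicle.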

Read-out in assay [6]: NAD(P)H dehydrogenase [quinone] 1 (NQO1), NQO1 (gene 1728)
The experiment in a line: LTEA_HepaRG_NQO1: Life Technologies and Expression Analysis (LTEA) Assay for NAD(P)H dehydrogenase [quinone] 1 (NQO1) using HepaRG (AID 2283526). In a few lines: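 Differentiated human HepaRG cells in serum-free induction medium, dosed in duplicate for 48 h at 8 half-log concentrations up to 100 uM in 0.5% DMSO. NQO1 mRNA by qRT-PCR normalized to ACTB, GAPDH, POLR2A; bidirectional fit versus DMSO baseline.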

Read-out in assay [7]: succinate dehydrogenase complex iron sulfur subunit B (SDHB), SDHB (gene 6390)
Description: LTEA_HepaRG_SDHB: Life Technologies and Expression Analysis (LTEA) Assay for succinate dehydrogenase complex iron sulfur subunit B (SDHB) using HepaRG (AID 2283528). In a few lines: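 A human HepaRG culture in serum-free induction medium received test chemicals for 48 h over an eight-point range capped at 100 uM. SDHB expression change was quantified by qRT-PCR.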

Read-out in assay [8]: Signal transducer and activator of transcription 3 (Homo sapiens) (UniProt P40763)
The experiment in a line: LTEA_HepaRG_STAT3: Life Technologies and Expression Analysis (LTEA) Assay for Signal transducer and activator of transcription (STAT3) using HepaRG (AID 2283529). In a few lines:
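Read-out is STAT3 mRNA level by qRT-PCR, normalized to three housekeeping genes, in human HepaRG liver cells treated for 48 h. Concentrations ran from 100 uM downward in half-log steps; curves were fitted for gain or loss relative to 0.5% DMSO.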

Read-out in assay [9]: solute carrier (SLCO1B1), SLCO1B1 (gene 10599)
The experiment in a line: LTEA_HepaRG_SLCO1B1: Life Technologies and Expression Analysis (LTEA) Assay for solute carrier (SLCO1B1) using HepaRG (AID 2283530). The procedure, abridged: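 Human HepaRG cultures treated for 48 h with an eight-concentration half-log series topping at 100 uM; SLCO1B1 measured by qRT-PCR and fitted bidirectionally relative to DMSO.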

Read-out in assay [10]: sulfotransferase 2A1 (SULT2A1), SULT2A1 (gene 6822)
The experiment in a line: LTEA_HepaRG_SULT2A1: Life Technologies and Expression Analysis (LTEA) Assay for sulfotransferase 2A1 (SULT2A1) using HepaRG (AID 2283531). In a few lines: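 Gene-expression endpoint in a human liver cell line: SULT2A1 mRNA change after 48 h chemical treatment, curves fitted in both directions relative to 0.5% DMSO vehicle. Concentrations spanned eight half-log steps from 100 uM.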

Read-out in assay [11]: Transforming Growth Factor (TGFA), TGFA (gene 7039)
The experiment in a line: LTEA_HepaRG_TGFA: Life Technologies and Expression Analysis (LTEA) Assay for Transforming Growth Factor (TGFA) using HepaRG (AID 2283532). In a few lines:
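HepaRG (human liver line), 48 h exposure, 8 conc. half-log down from 100 uM, 0.5% DMSO vehicle, duplicates; serum-free induction medium. TGFA mRNA by TaqMan qRT-PCR, ACTB/GAPDH/POLR2A normalization; gain/loss fit vs DMSO.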

Read-out in assay [12]: Transforming Growth Factor (TGFB1), TGFB1 (gene 7040)
Description: LTEA_HepaRG_TGFB1: Life Technologies and Expression Analysis (LTEA) Assay for Transforming Growth Factor (TGFB1) Transporter using HepaRG (AID 2283533). In a few lines: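 Eight-point concentration-response (max 100 uM, half-log) in HepaRG under serum-free induction conditions, 48 h. TGFB1 mRNA by qRT-PCR, housekeeping-normalized.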

Read-out in assay [13]: TIMP1, TIMP1 (gene 7076)
Description: LTEA_HepaRG_TIMP1: Life Technologies and Expression Analysis (LTEA) Assay for TIMP1 using HepaRG (AID 2283534).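 Further: TaqMan qRT-PCR signal normalized to ACTB GAPDH and POLR2A housekeeping genes.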 In a few lines:
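TIMP1 induction or repression in HepaRG cells after 48 h chemical exposure (eight concentrations, highest 100 uM), assessed by normalized qRT-PCR with bidirectional fitting to DMSO controls.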

Read-out in assay [14]: Tumor necrosis factor receptor 1 (TNFRSF1A), TNFRSF1A (gene 7132)
Description: LTEA_HepaRG_TNFRSF1A: Life Technologies and Expression Analysis (LTEA) Assay for Tumor necrosis factor receptor 1 (TNFRSF1A) using HepaRG (AID 2283535). The procedure, abridged:
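Assay uses 48 h chemical treatment of differentiated HepaRG monolayers, tested in duplicate at eight concentrations from 100 uM downward in 0.5% DMSO. mRNA is normalized to ACTB, GAPDH and POLR2A, with induction or suppression fitted relative to vehicle.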

Read-out in assay [15]: Thyroid Hormone Responsive (THRSP), THRSP (gene 7069)
Description: LTEA_HepaRG_THRSP: Life Technologies and Expression Analysis (LTEA) Assay for Thyroid Hormone Responsive (THRSP) using HepaRG (AID 2283536). The procedure, abridged:
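mRNA induction or loss relative to 0.5% DMSO vehicle was fitted bidirectionally across an eight-point curve whose highest exposure was 100 uM. Human HepaRG liver cells received chemicals in duplicate over 48 h before RNA extraction.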

Read-out in assay [16]: Cellular tumor antigen p53 (Homo sapiens) (UniProt P04637)
The experiment in a line: LTEA_HepaRG_TP53: Life Technologies and Expression Analysis (LTEA) Assay for Tumor Protein P53 (TP53) using HepaRG (AID 2283537). In a few lines:
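Gain or loss of TP53 mRNA signal is scored relative to 0.5% DMSO after 48 h chemical treatment of HepaRG liver cells, tested in duplicate at eight half-log concentrations up to 100 uM.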

Read-out in assay [17]: UDP glucuronosyltransferase (UGT1A1), UGT1A1 (gene 54658)
The experiment in a line: LTEA_HepaRG_UGT1A1: Life Technologies and Expression Analysis (LTEA) Assay for UDP glucuronosyltransferase (UGT1A1) using HepaRG (AID 2283538). In a few lines:
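HepaRG cells, 0.5% DMSO vehicle, 48 h exposure in serum-free induction medium to 8-point half-log series topping at 100 uM, in duplicate. UGT1A1 mRNA by Fluidigm qRT-PCR, normalized to ACTB/GAPDH/POLR2A; bidirectional fit versus DMSO.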

Read-out in assay [18]: Nuclear factor NF-kappa-B p105 subunit (Homo sapiens) (UniProt P19838)
Description: LTEA_HepaRG_NFKB1: Life Technologies and Expression Analysis (LTEA) Assay for Nuclear Factor Kappa B Subunit 1 (NFKB1) using HepaRG (AID 2283521).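 Further: TaqMan qRT-PCR transcript normalised to ACTB GAPDH and POLR2A housekeeping genes.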 The procedure, abridged:
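Human HepaRG cells receive eight half-log concentrations, highest 100 uM, for 48 h. NFKB1 expression is then quantified by qRT-PCR and analysed for up- or down-regulation relative to 0.5% DMSO vehicle.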

Read-out in assay [19]: Nuclear factor erythroid 2-related factor 2 (Homo sapiens) (UniProt Q16236)
The experiment in a line: LTEA_HepaRG_NFE2L2: Life Technologies and Expression Analysis (LTEA) Assay for Nuclear factor erythroid 2-related factor 2 (NFE2L2) Transcription Factor using HepaRG (AID 2283527).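 Further: TaqMan qRT-PCR transcript level normalised to ACTB GAPDH and POLR2A housekeeping genes.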 The procedure, abridged:
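Transcript level of NFE2L2 is the read-out, measured by microfluidic TaqMan qRT-PCR and normalized to three housekeeping genes. Human HepaRG cultures received test chemical for 48 h at up to 100 uM in half-log steps. Gain or loss of signal is fitted relative to 0.5% DMSO.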

Each structure is given as a SMILES string. Calls of active or inactive are those of the source. How the source made its calls: active means hit-call score of the fitted dose curve at least 0.9, where 1 is the maximum; inactive means score below 0.9.

Chain of Cellular tumor antigen p53 (Homo sapiens) (P04637 whole entry, looked up): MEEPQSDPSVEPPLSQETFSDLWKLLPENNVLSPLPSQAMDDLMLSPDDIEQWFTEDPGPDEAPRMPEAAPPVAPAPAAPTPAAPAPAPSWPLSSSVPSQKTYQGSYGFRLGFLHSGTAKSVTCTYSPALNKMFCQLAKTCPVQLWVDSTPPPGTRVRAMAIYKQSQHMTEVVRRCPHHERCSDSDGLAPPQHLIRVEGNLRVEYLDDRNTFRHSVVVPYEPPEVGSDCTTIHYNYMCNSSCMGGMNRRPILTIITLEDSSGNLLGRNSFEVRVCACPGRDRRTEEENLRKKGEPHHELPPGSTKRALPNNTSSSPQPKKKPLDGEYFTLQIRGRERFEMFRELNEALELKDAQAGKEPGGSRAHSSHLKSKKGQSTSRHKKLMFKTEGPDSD
Chain of Signal transducer and activator of transcription 3 (Homo sapiens) (P40763 whole entry, looked up): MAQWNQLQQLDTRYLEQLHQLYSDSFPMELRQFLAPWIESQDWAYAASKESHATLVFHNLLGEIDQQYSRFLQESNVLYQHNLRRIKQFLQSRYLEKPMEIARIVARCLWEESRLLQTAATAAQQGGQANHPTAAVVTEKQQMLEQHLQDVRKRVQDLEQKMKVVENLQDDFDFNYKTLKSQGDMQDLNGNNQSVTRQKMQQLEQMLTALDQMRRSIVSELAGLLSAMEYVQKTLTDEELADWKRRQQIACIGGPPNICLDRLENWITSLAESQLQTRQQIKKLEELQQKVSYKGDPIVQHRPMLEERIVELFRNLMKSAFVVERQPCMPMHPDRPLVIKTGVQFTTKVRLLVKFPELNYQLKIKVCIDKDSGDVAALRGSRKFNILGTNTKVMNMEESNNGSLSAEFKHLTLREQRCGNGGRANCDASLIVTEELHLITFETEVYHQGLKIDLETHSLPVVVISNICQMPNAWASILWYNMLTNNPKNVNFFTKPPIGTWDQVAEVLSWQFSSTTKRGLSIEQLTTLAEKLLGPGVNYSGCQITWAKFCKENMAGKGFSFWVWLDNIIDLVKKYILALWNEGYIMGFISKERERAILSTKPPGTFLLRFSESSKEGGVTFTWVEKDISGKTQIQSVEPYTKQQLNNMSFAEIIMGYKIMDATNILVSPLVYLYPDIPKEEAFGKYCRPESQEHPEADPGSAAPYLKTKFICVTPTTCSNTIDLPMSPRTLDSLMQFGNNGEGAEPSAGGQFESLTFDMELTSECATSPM
Chain of Nuclear factor NF-kappa-B p105 subunit (Homo sapiens) (P19838 whole entry, looked up): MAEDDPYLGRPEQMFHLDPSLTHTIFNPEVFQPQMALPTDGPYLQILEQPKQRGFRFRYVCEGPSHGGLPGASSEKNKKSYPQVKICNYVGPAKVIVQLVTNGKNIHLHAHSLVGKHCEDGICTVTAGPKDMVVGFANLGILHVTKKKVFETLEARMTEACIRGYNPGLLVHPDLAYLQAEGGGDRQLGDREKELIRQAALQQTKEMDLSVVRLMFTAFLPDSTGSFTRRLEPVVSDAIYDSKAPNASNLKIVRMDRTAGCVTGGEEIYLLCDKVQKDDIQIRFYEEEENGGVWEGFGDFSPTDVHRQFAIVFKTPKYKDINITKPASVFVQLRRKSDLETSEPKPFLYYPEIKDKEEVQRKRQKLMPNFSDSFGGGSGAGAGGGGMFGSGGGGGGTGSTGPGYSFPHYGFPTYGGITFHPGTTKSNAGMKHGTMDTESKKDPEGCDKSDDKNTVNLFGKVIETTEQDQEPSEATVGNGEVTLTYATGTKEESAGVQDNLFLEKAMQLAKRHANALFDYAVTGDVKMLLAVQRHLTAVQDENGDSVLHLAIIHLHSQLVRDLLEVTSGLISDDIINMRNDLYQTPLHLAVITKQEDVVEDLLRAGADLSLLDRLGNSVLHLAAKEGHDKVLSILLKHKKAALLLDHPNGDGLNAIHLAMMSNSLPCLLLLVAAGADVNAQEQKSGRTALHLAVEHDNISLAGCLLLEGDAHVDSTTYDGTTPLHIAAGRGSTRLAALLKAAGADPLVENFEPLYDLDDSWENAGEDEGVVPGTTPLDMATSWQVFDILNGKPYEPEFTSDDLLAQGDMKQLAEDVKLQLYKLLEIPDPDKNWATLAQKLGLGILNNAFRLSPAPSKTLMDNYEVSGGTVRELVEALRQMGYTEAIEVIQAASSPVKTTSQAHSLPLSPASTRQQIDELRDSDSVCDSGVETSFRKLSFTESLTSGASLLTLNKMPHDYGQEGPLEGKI
Chain of Nuclear factor erythroid 2-related factor 2 (Homo sapiens) (Q16236 whole entry, looked up): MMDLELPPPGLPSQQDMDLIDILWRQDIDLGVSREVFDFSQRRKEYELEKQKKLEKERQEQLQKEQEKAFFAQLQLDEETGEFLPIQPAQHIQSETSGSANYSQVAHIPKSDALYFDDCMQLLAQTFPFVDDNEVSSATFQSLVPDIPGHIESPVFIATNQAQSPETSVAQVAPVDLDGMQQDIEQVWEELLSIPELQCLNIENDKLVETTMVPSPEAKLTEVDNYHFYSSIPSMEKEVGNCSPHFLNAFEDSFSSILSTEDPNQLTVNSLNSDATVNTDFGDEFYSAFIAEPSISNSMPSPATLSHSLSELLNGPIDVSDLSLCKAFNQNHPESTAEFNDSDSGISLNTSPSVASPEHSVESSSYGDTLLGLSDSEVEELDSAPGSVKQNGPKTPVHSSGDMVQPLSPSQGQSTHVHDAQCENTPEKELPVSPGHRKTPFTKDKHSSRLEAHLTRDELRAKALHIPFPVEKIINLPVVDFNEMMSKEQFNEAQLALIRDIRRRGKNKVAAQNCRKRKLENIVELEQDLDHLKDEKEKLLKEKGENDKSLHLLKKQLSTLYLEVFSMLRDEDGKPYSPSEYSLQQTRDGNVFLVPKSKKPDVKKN

By AC50 is commonly meant the concentration at which the activity in the assay is half-maximal. As to `CCCCC(CC)COC(=O)c1ccccc1C(=O)O` (stereo unspecified), the outcome in assay [1], in assay [2], in assay [3], in [4], in [6] and in [7] was inactive. Besides, the call in [8], in [9], in [10], in assay [11], in assay [12] and in assay [13] was inactive. Moreover, the result in [14], in assay [15] and in [16] was inactive. The AC50 in [5] is 79.9 µM (active); in [17], 64.9 µM (active).

Consider `CCCN(CCC)c1c([N+](=O)[O-])cc(C(F)(F)F)c(N)c1[N+](=O)[O-]`, for which the AC50 is 17.4 µM (active) in assay [1], 50 µM (active) in [12], 22.5 µM (active) in assay [15] and 6.48 µM (active) in [17]. The compound was called inactive in [18], in assay [2], in assay [3], in assay [5], in assay [6] and in assay [7]. Moreover, the compound was classed as inactive in assay [8], in [9], in assay [10], in assay [11], in assay [13] and in assay [14]. Moreover, in assay [16], the result was inactive.

For the compound `CCOC(=O)COc1cc(-n2ncc(C(F)(F)F)c(C)c2=O)c(F)cc1Cl`, the call in assay [1], in assay [2], in assay [3], in assay [5], in [6] and in [19] was inactive. In addition, the compound was called inactive in [7], in assay [8], in assay [9], in assay [10], in [11] and in [12]. Further, the outcome in [13], in assay [14], in [15], in assay [16] and in [17] was inactive.

The values are drawn from PubChem BioAssay (EPA / NIEHS).
